Source: PubChem BioAssay
Most compounds without a hit are left out; they make up all but 2.3% or so of the library.
Pf Dd2 growth – inhibitors of Plasmodium falciparum Dd2 growth | P. falciparum Dd2 growth, SYBR Green, 72 h; active compounds read low | activity change, % at 10 µM | actives 2.3% (n = 94,000) | AID 1159554; in the data active = activity change below about -80%; inconclusive = no clear call, values can overlap the other calls
C diff HTS – C. difficile growth inhibition. Clostridium difficile clinical isolate growth, OD600, 24 h; active compounds read low. growth activity, negative = inhibition, % at 16 µg/mL (by protocol). actives 0.25% (n = 86,000). AID 1259249;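 active = mean growth activity at or below -80% and every replicate also at or below -80%; inconclusive = mean at or below -80% but some replicate above -80%; inactive = mean growth activity above -80%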;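 also: 0% = DMSO wells and -100% = levofloxacin 16 µg/mL wells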
Active calls of the source: *; ? = inconclusive; · = not tested or not shown.

SMILES	Pf Dd2 growth	C diff HTS
COc1ccc(NC(=O)N(C)C[C@H]2OCCCC[C@H](C)Oc3ccc(NS(=O)(=O)c4ccc(F)cc4)cc3C(=O)N([C@H](C)CO)C[C@@H]2C)cc1	-34.4	-15.0
CCCNC(=O)N1CC(=O)N2[C@H](CO)[C@@H](c3ccc(-c4cccc(C)c4)cc3)[C@@H]2C1	10.1	25.9
O=C(C1CCCCC1)N1C[C@H]2[C@@H](c3ccccc31)[C@H](CO)N2C(=O)Cc1ccccn1	-13.0	-10.7
CCCN(C)C[C@H]1OCCCC[C@@H](C)Oc2ccc(NS(=O)(=O)c3ccc(F)cc3)cc2C(=O)N([C@H](C)CO)C[C@@H]1C	0.4	-5.6
Cc1noc(C)c1S(=O)(=O)Nc1ccc2c(c1)C(=O)N([C@@H](C)CO)C[C@H](C)[C@@H](CN(C)Cc1ccc(C(=O)Nc3ccccc3N)cc1)OCCCC[C@@H](C)O2	-85.3*	16.0
C[C@@H]1CCCCO[C@@H](CN(C)S(=O)(=O)c2ccc(Cl)cc2)[C@@H](C)CN([C@H](C)CO)C(=O)c2cc(NC(=O)Nc3ccc(C(F)(F)F)cc3)ccc2O1	-85.6*	18.7
C[C@@H]1CN([C@@H](C)CO)C(=O)c2cccc(NC(=O)CCCCCC(=O)Nc3ccccc3N)c2O[C@@H]1CN(C)S(=O)(=O)c1ccc(F)cc1	-92.3*	-4.7
C[C@@H]1CN([C@H](C)CO)C(=O)c2cc(NS(=O)(=O)c3cccs3)ccc2O[C@@H]1CN(C)S(=O)(=O)c1ccc(F)cc1	2.8	-7.0
C[C@@H]1CCCCO[C@H](CN(C)C(=O)Nc2ccc3c(c2)OCO3)[C@@H](C)CN([C@@H](C)CO)C(=O)c2cc(NC(=O)Cc3ccccc3)ccc2O1	-65.7	4.1
C(=C\c1ccc(C2[C@H]3CNC[C@@H]2N3Cc2ccccn2)cc1)/c1ccccc1 (stereo partly specified)	-19.2	-12.0
COc1ccc(S(=O)(=O)N(C)C[C@@H]2OCc3ccccc3-c3c(n(C)c4ccccc34)C(=O)N([C@H](C)CO)C[C@@H]2C)cc1	-83.3*	·
C[C@@H]1CCCCO[C@H](CN(C)C(=O)Cc2ccccc2)[C@H](C)CN([C@H](C)CO)C(=O)c2cc(NS(=O)(=O)c3ccc(Cl)cc3)ccc2O1	-69.1	12.0
C[C@@H]1CCCCO[C@@H](CN(C)S(=O)(=O)c2ccc(Cl)cc2)[C@H](C)CN([C@H](C)CO)C(=O)c2cc(NC(=O)Nc3ccc(C(F)(F)F)cc3)ccc2O1	-77.4	14.5
COc1cc(CN2CC3(CN(C(=O)Nc4c(C)noc4C)C3)c3c([nH]c4cc(OC)ccc34)[C@@H]2CO)cc(OC)c1	-85.2*	-1.4
C[C@H](CO)N1C[C@H](C)[C@@H](CN(C)C(=O)CCN(C)C)OCc2ccccc2-c2c(n(C)c3ccccc23)C1=O	-85.0*	4.6
C[C@H]1CCCCO[C@H](CN(C)S(=O)(=O)c2ccc(Cl)cc2)[C@@H](C)CN([C@@H](C)CO)C(=O)c2cc(NC(=O)c3ccccc3)ccc2O1	-80.7*	7.9
C[C@H](CO)N1C[C@H](C)[C@@H](CN(C)C(=O)c2ccc3ccn(C)c3c2)OCc2cnnn2CCCC1=O	8.3	-4.1
COc1ccc2c3c(n(C)c2c1)[C@H](CO)N(CC1CC1)CC31CN(C(=O)c2ccc3c(c2)OCO3)C1	-89.3*	1.5
O=C1CN(Cc2ccc(F)cc2)C[C@@H]2[C@@H](c3ccc(Br)cc3)[C@@H](CO)N12	38.5	6.1
C[C@H](CO)N1C[C@H](C)[C@H](CN(C)S(=O)(=O)c2ccc(F)cc2)Oc2c(NC(=O)CCCCCC(=O)Nc3ccccc3N)cccc2C1=O	-83.3*	-8.2
C[C@H]1CN([C@@H](C)CO)S(=O)(=O)c2ccc(C#Cc3ccccc3)cc2O[C@@H]1CN(C)C(=O)Cc1ccccn1	-78.1	-10.2
COc1ccc2c3c([nH]c2c1)[C@@H](CO)N(Cc1cc(F)ccc1F)CC31CN(C(=O)CN(C)C)C1	-87.1*	-10.8
CC(C)CC#Cc1ccc2c(c1)O[C@H](CN(C)C(=O)c1ccncc1)[C@@H](C)CN([C@@H](C)CO)S2(=O)=O	-16.4	-1.3
C[C@@H]1CCCCO[C@H](CN(C)Cc2ccc(C(=O)Nc3ccccc3N)cc2)[C@@H](C)CN([C@H](C)CO)C(=O)c2cc(NS(=O)(=O)c3ccc(F)cc3)ccc2O1	?	-8.3
COc1ccccc1C#Cc1ccc([C@H]2[C@@H](CO)N(C(=O)C3CCCCC3)[C@H]2C#N)cc1	-90.9*	-2.6
SMILES	Pf Dd2 growth	C diff HTS
O=C(CN1CCOCC1)N1CCCCN2[C@H](C1)[C@@H](c1ccc(/C=C/c3ccccc3)cc1)[C@@H]2CO	-11.8	-8.1
C[C@@H]1CCCCO[C@H](CN(C)S(=O)(=O)c2ccc(F)cc2)[C@@H](C)CN([C@@H](C)CO)C(=O)c2cc(NC(=O)Nc3ccc(C(F)(F)F)cc3)ccc2O1	-84.5*	·
C[C@H](CO)N1C[C@H](C)[C@H](CN(C)C(=O)Nc2cccc3ccccc23)OCCCC[C@H](C)Oc2ccc(NC(=O)Nc3ccccc3)cc2C1=O	-25.6	0.6
CCCNC(=O)N1[C@@H](C#N)[C@H](c2ccc(-c3ccccc3F)cc2)[C@@H]1CO	-62.8	-4.6
C[C@H](CO)N1C[C@H](C)[C@@H](CN(C)S(=O)(=O)c2ccccc2)OCc2ccccc2-c2c(n(C)c3ccccc23)C1=O	-71.1	·
COc1cc(CN2CC3(CN(C(=O)c4ccc5c(c4)OCO5)C3)c3c(n(C)c4cc(OC)ccc34)[C@@H]2CO)cc(OC)c1	-70.8	4.9
Cc1ccc(S(=O)(=O)N(C)C[C@@H]2OCCCC[C@@H](C)Oc3ccc(NC(=O)Nc4ccccc4)cc3C(=O)N([C@H](C)CO)C[C@@H]2C)cc1	-85.9*	10.3
CCCNC(=O)C[C@H]1C[C@H]2c3cc(NS(=O)(=O)c4ccc(OC)cc4)ccc3O[C@H]2[C@H](CO)O1	2.8	-3.2
C[C@H](CO)N1C[C@H](C)[C@H](CN(C)Cc2ccccn2)Oc2ncc(C#Cc3ccccc3)cc2C1=O	-22.5	-1.1
C[C@@H]1CCCCO[C@H](CN(C)S(=O)(=O)c2cccs2)[C@H](C)CN([C@@H](C)CO)C(=O)c2cc(NC(=O)Nc3cccc4ccccc34)ccc2O1	-54.3	·
C[C@@H]1CCCCO[C@H](CN(C)Cc2ccc(Cl)c(Cl)c2)[C@@H](C)CN([C@@H](C)CO)C(=O)c2cc(NC(=O)Nc3ccc(C(F)(F)F)cc3)ccc2O1	-86.4*	21.8
C[C@@H]1CCCCO[C@H](CN(C)C(=O)Nc2cccc3ccccc23)[C@H](C)CN([C@@H](C)CO)C(=O)c2cc(NC(=O)Nc3ccc(F)cc3)ccc2O1	-82.7*	7.2
C[C@H]1CN([C@@H](C)CO)C(=O)Cc2cc(NC(=O)NC3CCCCC3)ccc2O[C@H]1CN(C)Cc1ccc(Oc2ccccc2)cc1	-16.9	36.1
CCC(=O)N1CCC2(CC1)CN(Cc1ccc3c(c1)OCO3)[C@@H](CO)c1c2c2ccc(OC)cc2n1C	-91.0*	-1.9
C[C@@H]1CN([C@@H](C)CO)C(=O)c2cc(NC(=O)c3ccccc3)ccc2O[C@@H](C)CCCCO[C@@H]1CN(C)S(=O)(=O)c1ccc(Cl)cc1	-86.4*	13.8
C[C@@H]1CN([C@@H](C)CO)C(=O)c2cc(NS(=O)(=O)c3ccc(Cl)cc3)ccc2O[C@@H](C)CCCCO[C@@H]1CN(C)C	·	0.7
CC(C)NC(=O)N(C)C[C@H]1Oc2c(NC(=O)CCCCCC(=O)Nc3ccccc3N)cccc2C(=O)N([C@H](C)CO)C[C@@H]1C	19.8	-2.1
CO[C@H](CN(C)Cc1cc(F)ccc1F)[C@@H](C)CN([C@@H](C)CO)S(=O)(=O)c1ccc(C)cc1	-11.0	·
C[C@H]1CCCCO[C@H](CN(C)C(=O)Nc2ccc(C(F)(F)F)cc2)[C@@H](C)CN([C@@H](C)CO)C(=O)c2cc(NC(=O)Nc3ccc(C(F)(F)F)cc3)ccc2O1	-78.3	1.7
